Assay outcomes as filed in PubChem.
SMN2 splice enh: SMN2 splice variant enhancement; HEK293 SMN2-luciferase splicing reporter, luminescence, 30-36 h; Potency, µM (doses to about 46.1 µM), without a hit: at the highest dose activity change, positive = activation, most hits filed as activators; hit rate 2.8% among 210,000; AID 1458; note: % of control where 0% means no effect; nearly all actives have a fitted effect of over 55% in size
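HEK293 cells carry an SMN2 […]–luciferase reporter in which exon 7 inclusion puts luciferase in frame. Cells were plated 10-12 h before compound addition, then incubated 30-36 h at 37C. ONE-Glo luminescence was read; sodium butyrate at 4.5 mM final served as control.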
NPC1 prom act: activators of NPC1 promoter. Huh7 NPC1 promoter luciferase reporter, 24 h. Potency, µM (series often up to 9.22 µM), for inactives: at the top dose activation, most hits filed as activators. hit rate 2.4% among 320,000. AID 485313; note: % of control where 0% means no effect; nearly all actives have a fitted effect of over 60% in size
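Stably transfected Huh7 (NPC1 promoter→luciferase), 1500 cells/well in Opti-MEM + 10% FBS, 2 h settle, then compound 24 h at 37 °C. Luminescence after 10 min with Amplite reagent.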
ELG1 genotox: inducers of genotoxicity in HEK293T ELG1-luciferase cells | HEK293T ELG1-luciferase reporter, luminescence, 16 h | Potency, µM (titrated, usually from 46 µM), for inactives: at the top dose activity change, positive = activation, actives largely listed as activators | hit rate 1.3% among 330,000 | AID 504466; note: % of control where 0% means no effect; nearly all actives have a fitted effect of over 60% in size
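HEK293T cells expressing luciferase-tagged ELG1 were treated with compound or DMSO for 16 hr at 37°C. Luciferase activity was then read after 30 min with ONE-Glo at room temperature; rising signal flags genetic stress.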
uPA surface inh: inhibitors of cell surface uPA generation. Potency, µM (titrated, usually from 38.3 µM), inactives show top-dose activity change, negative = inhibition, hits mostly inhibitors. AID 540303. cell surface uPA generation assay, qHTS. hit rate 0.31% among 330,000; active = well fitted inhibition curve with a large enough effect; inconclusive = small, poorly fitted or top-dose-only effect; inactive = no such curve, though single readings can be large or run the other way; tested in mouse RAW 264.7 cells; note: % is set by controls: 0 for no effect and ±100 for the full control effect; nearly all actives have a fitted effect of over 55% in size
Rab9 prom act: activators of Rab9 promoter; Huh7 Rab9 promoter-luciferase reporter, luminescence, 24 h; hit rate 2.8% among 320,000; Potency, µM (titrated, usually from 9.22 µM), for the others: at the highest dose activation, negative = inhibition, most hits filed as activators; note: % of control where 0% means no effect; nearly all actives have a fitted effect of over 60% in size
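Measured in stably transfected Huh7 cells bearing a Rab9 promoter–luciferase construct: 24 h compound treatment at 37 °C, followed by luminescence detection.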
FLuc counter: firefly luciferase modulation, counter-screen for miR-21 project; P08659; purified FLuc, Km substrates, luminescence inhibition; Potency, µM (series often up to 57.5 µM), without a hit: at the highest dose activity change, negative = inhibition, usual class: inhibitors; hit rate 6.9% among 360,000; AID 588342;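 note: plate controls were vehicle for no effect and reference inhibitor for full effect; nearly all actives have a fitted effect of over 55% in size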
Target sequence (P08659 whole entry, looked up): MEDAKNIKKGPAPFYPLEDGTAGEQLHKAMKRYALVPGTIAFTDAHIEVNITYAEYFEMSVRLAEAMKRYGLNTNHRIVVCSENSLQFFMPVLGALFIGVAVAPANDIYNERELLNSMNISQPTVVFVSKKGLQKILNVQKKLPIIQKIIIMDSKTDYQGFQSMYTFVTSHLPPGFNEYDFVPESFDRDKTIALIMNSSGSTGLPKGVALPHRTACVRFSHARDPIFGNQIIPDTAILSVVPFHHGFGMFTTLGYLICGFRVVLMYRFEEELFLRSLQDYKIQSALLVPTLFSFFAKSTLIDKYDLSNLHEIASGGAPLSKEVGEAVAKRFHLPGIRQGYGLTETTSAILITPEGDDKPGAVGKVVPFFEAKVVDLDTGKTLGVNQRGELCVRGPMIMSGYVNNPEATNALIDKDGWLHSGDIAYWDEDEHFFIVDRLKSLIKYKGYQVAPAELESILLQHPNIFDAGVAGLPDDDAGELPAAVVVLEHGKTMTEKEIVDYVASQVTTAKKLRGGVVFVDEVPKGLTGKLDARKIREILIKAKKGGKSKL
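Purified P. pyralis luciferase, 10 nM final, with Km-level 10 uM D-luciferin and 10 uM ATP in 50 mM Tris acetate pH 7.5, 10 mM Mg acetate, 0.01% Tween-20, 0.05% BSA; 6-point qHTS titration about 60 µM downward; luminescence read.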
Starred values were filed as active, the others as inactive; ? = inconclusive; . = not tested or not shown; [ ] = another dose, or the depositor's remark. In the library only some 7.3% were active in any assay of this set; here they are far more common. Unless noted, calls come from the whole dose curve; as a rule, active = well fitted curve in the direction sought with a large enough effect; inconclusive = small, poorly fitted or top-dose-only effect, or another doubt; inactive = no such curve, though single readings can be large; an effect the other way counts as inactive or inconclusive. Potency is the fitted concentration of half-maximal effect.

SMILES	SMN2 splice enh	NPC1 prom act	ELG1 genotox	uPA surface inh	Rab9 prom act	FLuc counter
Cc1ccc(C)c(CN2C(=O)c3ccccc3S(=O)c3ccc(C(=O)N4CCN(c5ccccc5F)CC4)cc32)c1 (stereo not drawn)	0.63µM*	.	.	.	.	-2%
CCSc1nn2c(=O)c3ccccc3nc2s1	14µM*	3.5µM*	5µM*	-1%	2.5µM*	19µM*
CCN(CC(=O)Nc1c(F)cccc1F)C(=O)/C=C/c1ccc(C)cc1	.	?	?	-6%	?	19µM*
CCOC(=O)c1sc(NC(=O)CSc2nccn2C)nc1C	.	?	21µM*	-19%	?	?
CC(=O)Nc1nc(COc2ccc3ccccc3c2)cs1	4%	2.8µM*	?	3%	6.3µM*	12µM*
Cc1ccc(NC(=O)Cn2cc(C(=O)c3ccco3)c3ccccc32)cc1	.	.	.	.	.	-1%
c1coc(-c2nn3c(-c4ccco4)nnc3s2)c1	20%	9%	6%	0%	17%	-14%
Cc1ccc(-c2csc(N/N=C/c3ccco3)n2)c(C)c1	4µM*	14%	19%	3%	18%	-13%
O=c1c2c3c(sc2nnn1Cc1ccc(Br)cc1)CCCC3	14%	.	.	.	.	0%
O=C(CSc1nnc(CNC(=O)c2ccccc2F)n1-c1ccccc1)Nc1ccccc1F	-2%	.	.	.	.	-4%
COc1ccccc1/C=C/c1ccc2cccc(O)c2n1	.	?	21µM*	-3%	?	4.8µM*
Cc1ccc2oc(=O)c(S(=O)(=O)c3ccc(C(C)(C)C)cc3)cc2c1	-6%	.	.	.	.	-1%
O=c1n(Cc2ccccc2Cl)c2ccccc2c2nc(-c3ccccc3)nn12	-13%	.	.	.	.	6%
O=C(Nc1ccc2c(c1)CN(Cc1ccc(CO)o1)CC2)c1ccc(C(F)(F)F)cc1	.	2%	17%	-2%	-7%	11µM*
COc1cccc2[nH]c3c(N4CCCC(C)C4)ncnc3c12 (stereo not drawn)	4%	15%	-2%	-9%	28%	5.4µM*
Cc1ccc(-c2cc(C(=O)N3CCN(c4ccccc4O)CC3)c3ccccc3n2)o1	.	?	0%	-12%	2.2µM*	0.76µM*
COc1ccc(COc2cccc(C=O)c2)cc1	.	?	-1%	-4%	?	24µM*
CSc1ccc(/C=N/NC(=O)c2cccc(O)c2)cc1	?	?	?	-10%	3.5µM*	4.3µM*
C=CCOC(=O)Cn1cnc2c(sc3nc(C)cc(C)c32)c1=O	.	?	?	2%	?	11µM*
Clc1ccc(OCCSCc2nc3ccccc3[nH]2)cc1	-71%	-2%	-9%	6%	-1%	2%
Cc1ccc2nc(Nc3nc(=O)c4ccccc4n3C)nc(C)c2c1	5%	10%	-4%	.	11%	2.1µM*
CC(C)c1ccccc1NC(=O)Cn1c(/C=C/c2ccccc2)nc2ccccc21	.	-3%	?	5%	10%	21µM*
C[C@H](CC[C@@H]1OC1(C)C)C1CC[C@H]2[C@@H]3CC=C4C[C@@H](O)CC[C@]4(C)[C@H]3CC[C@]12C (stereo partly drawn)	-8%	.	.	.	.	.
CCC(=O)Nc1cccc(NC(=O)c2ccccc2Cl)c1	-22%	-3%	-4%	-5%	-3%	-4%
CCCCOc1ccc(-c2cc(C(=O)NNC(=S)NCC)c3ccccc3n2)cc1	3.2µM*	?	?	.	?	0.076µM*
Cc1cccc(NC(=O)c2sc(-n3nc(C)c(CCC(C)C)c3C)nc2C)c1C	.	.	.	.	.	4%
CCCC[N+](CC#Cc1ccccc1)(CCCC)CCCS(=O)(=O)[O-]	-7%	-4%	1%	-2%	0%	0%
COc1ccc(-c2cc3ccc(OCC(N)=O)cc3oc2=O)cc1OC	.	28%	13%	12%	23%	?
O=C(Nc1ccc(CN2CCOCC2)cc1)c1ccc(Br)cc1	.	?	?	6%	12%	?
Cc1c2ccccc2c(CSC(=N)N)c2ccccc12	-39%[9.22 µM]	.	.	.	.	.
